Test results: PubChem BioAssay AID1159580 (chemical genetic matrix, 2015)
The whole screen tested about 5,500 compounds, of which about 2,000 (36%) were called active. About 18% were inconclusive and are not listed. No stated cut-off is given here; in the data, active means normalized growth mostly below about 0.91 (no sharp cut-off); inconclusive means no clear call, values can overlap the other calls; inactive means mostly above about 0.92. This is one part of the list.

Assay: chemical genetic growth profiling, strain panel (AID 1159580);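 further: tested at 20 µM; growth read once vehicle control cultures reached saturation at 30 °C; 1 = growth at the plate median or of vehicle wells; lower values mean less growth of the strain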
Details: growth OD

Measured: normalized growth

O=c1c(O)c(-c2ccccc2)oc2ccc3occc3c12
active: S. cerevisiae deletion strains, locus YJR075W, strain HOC1, active compounds read low 0.861 | S. cerevisiae deletion strains, locus YKL009W, strain mrt4, active compounds read low 0.793 | S. cerevisiae deletion strains, locus YKL160W, strain elf1, active compounds read low 0.687 | S. cerevisiae deletion strains, locus YKR001C, strain vps1, active compounds read low 0.772 | S. cerevisiae deletion strains, locus YLL001W, strain dnm1, active compounds read low 0.657 | S. cerevisiae deletion strains, locus YLL026W, active compounds read low 0.867 | S. cerevisiae deletion strains, locus YLR027C, strain aat2, active compounds read low 0.795 | S. cerevisiae deletion strains, locus YLR058C, strain SHM2, active compounds read low 0.854 | S. cerevisiae deletion strains, locus YLR102C, strain apc9, active compounds read low 0.912 | S. cerevisiae deletion strains, locus YLR221C, strain rsa3, active compounds read low 0.844 | S. cerevisiae deletion strains, locus YLR258W, strain gsy2, active compounds read low 0.745 | S. cerevisiae deletion strains, locus YLR262C, strain YPT6 (second series), active compounds read low 0.795 | S. cerevisiae deletion strains, locus YLR268W, strain sec22, active compounds read low 0.77 | S. cerevisiae deletion strains, locus YLR320W, strain mms22, active compounds read low 0.76 | S. cerevisiae deletion strains, locus YLR330W, strain CHS5, active compounds read low 0.847 | S. cerevisiae deletion strains, locus YLR342W, strain FKS1 (second series), active compounds read low 0.755 | S. cerevisiae deletion strains, locus YLR342W, strain FKS1, active compounds read low 0.796 | S. cerevisiae deletion strains, locus YLR370C, strain arc18, active compounds read low 0.768 | S. cerevisiae deletion strains, locus YLR371W, strain rom2, active compounds read low 0.655 | S. cerevisiae deletion strains, locus YLR418C, strain cdc73, active compounds read low 0.451 | S. cerevisiae deletion strains, locus YML032C, strain rad52, active compounds read low 0.685 | S. cerevisiae deletion strains, locus YML120C, strain ndi1, active compounds read low 0.753 | S. cerevisiae deletion strains, locus YML124C, strain tub3, active compounds read low 0.899 | S. cerevisiae deletion strains, locus YMR058W, strain fet3, active compounds read low 0.817 | S. cerevisiae deletion strains, locus YMR078C, strain ctf18, active compounds read low 0.852 | S. cerevisiae deletion strains, locus YMR125W, strain sto1, active compounds read low 0.877 | S. cerevisiae deletion strains, locus YMR129W, active compounds read low 0.88 | S. cerevisiae deletion strains, locus YMR205C, strain PFK2, active compounds read low 0.611 | S. cerevisiae deletion strains, locus YMR223W, strain ubp8, active compounds read low 0.762 | S. cerevisiae deletion strains, locus YMR263W, strain SAP30, active compounds read low 0.854 | S. cerevisiae deletion strains, locus YNL067W, strain RPL9B, active compounds read low 0.863 | S. cerevisiae deletion strains, locus YNL071W, strain lat1, active compounds read low 0.363 | S. cerevisiae deletion strains, locus YNL209W, strain ssb2, active compounds read low 0.853 | S. cerevisiae deletion strains, locus YNL233W, strain BNI4, active compounds read low 0.693 | S. cerevisiae deletion strains, locus YNL271C, strain bni1, active compounds read low 0.889 | S. cerevisiae deletion strains, locus YNL298W, strain CLA4, active compounds read low 0.887 | S. cerevisiae deletion strains, locus YNL307C, strain MCK1, active compounds read low 0.521 | S. cerevisiae deletion strains, locus YNL322C, strain KRE1 (second series), active compounds read low 0.814 | S. cerevisiae deletion strains, locus YNR052C, strain pop2, active compounds read low 0.864 | S. cerevisiae deletion strains, locus YOL147C, strain pex11, active compounds read low 0.703 | S. cerevisiae deletion strains, locus YOR001W, strain rrp6, active compounds read low 0.826 | S. cerevisiae deletion strains, locus YOR070C, strain gyp1, active compounds read low 0.806 | S. cerevisiae deletion strains, locus YOR080W, strain dia2, active compounds read low 0.889 | S. cerevisiae deletion strains, locus YOR083W, strain WHI5, active compounds read low 0.79 | S. cerevisiae deletion strains, locus YOR106W, strain vam3, active compounds read low 0.737 | S. cerevisiae deletion strains, locus YOR136W, strain idh2, active compounds read low 0.876 | S. cerevisiae deletion strains, locus YOR144C, strain elg1, active compounds read low 0.823 | S. cerevisiae deletion strains, locus YOR184W, strain ser1, active compounds read low 0.557 | S. cerevisiae deletion strains, locus YOR265W, strain rbl2, active compounds read low 0.85 | S. cerevisiae deletion strains, locus YOR270C, strain vph1, active compounds read low 0.409 | S. cerevisiae deletion strains, locus YOR290C, strain snf2, active compounds read low 0.589 | S. cerevisiae deletion strains, locus YOR316C, strain cot1, active compounds read low 0.881 | S. cerevisiae deletion strains, locus YPL051W, strain arl3, active compounds read low 0.725 | S. cerevisiae deletion strains, locus YPL078C, strain atp4, active compounds read low 0.513 | S. cerevisiae deletion strains, locus YPL106C, strain sse1, active compounds read low 0.769 | S. cerevisiae deletion strains, locus YPL240C, strain hsp82, active compounds read low 0.833 | S. cerevisiae deletion strains, locus YPR119W, strain clb2, active compounds read low 0.888 | S. cerevisiae deletion strains, locus YPR163C, strain tif3, active compounds read low 0.72 | S. cerevisiae deletion strains, locus YPR167C, strain met16, active compounds read low 0.851 | S. cerevisiae deletion strains, strain wtn01, active compounds read low 0.757 | S. cerevisiae strains, strain wild type, active compounds read low 0.896
inactive: S. cerevisiae deletion strains, locus YKL068W, active compounds read low 0.962 | S. cerevisiae deletion strains, locus YKL085W, strain MDH1 (second series), active compounds read low 0.937 | S. cerevisiae deletion strains, locus YKL085W, strain MDH1, active compounds read low 0.937 | S. cerevisiae deletion strains, locus YKL190W, strain CNB1, active compounds read low 0.941 | S. cerevisiae deletion strains, locus YKR026C, strain gcn3, active compounds read low 0.954 | S. cerevisiae deletion strains, locus YKR091W, strain srl3, active compounds read low 0.974 | S. cerevisiae deletion strains, locus YLL041C, strain sdh2, active compounds read low 0.948 | S. cerevisiae deletion strains, locus YLR039C, strain RIC1, active compounds read low 0.878 | S. cerevisiae deletion strains, locus YLR113W, strain HOG1, active compounds read low 0.893 | S. cerevisiae deletion strains, locus YLR262C, strain YPT6, active compounds read low 0.946 | S. cerevisiae deletion strains, locus YLR357W, strain rsc2, active compounds read low 0.87 | S. cerevisiae deletion strains, locus YLR384C, strain iki3, active compounds read low 0.954 | S. cerevisiae deletion strains, locus YML016C, strain PPZ1, active compounds read low 0.939 | S. cerevisiae deletion strains, locus YMR231W, strain pep5, active compounds read low 1 | S. cerevisiae deletion strains, locus YMR307W, strain GAS1, active compounds read low 0.687 | S. cerevisiae deletion strains, locus YNL128W, strain TEP1, active compounds read low 0.911 | S. cerevisiae deletion strains, locus YNL183C, strain NPR1, active compounds read low 0.884 | S. cerevisiae deletion strains, locus YNL248C, strain rpa49, active compounds read low 0.953 | S. cerevisiae deletion strains, locus YNL250W, strain rad50, active compounds read low 0.921 | S. cerevisiae deletion strains, locus YNL322C, strain KRE1, active compounds read low 0.954 | S. cerevisiae deletion strains, locus YNR049C, strain mso1, active compounds read low 0.93 | S. cerevisiae deletion strains, locus YOL012C, strain htz1 1.09 | S. cerevisiae deletion strains, locus YOR061W, strain CKA2, active compounds read low 0.935 | S. cerevisiae deletion strains, locus YOR069W, strain VPS5, active compounds read low 0.932 | S. cerevisiae deletion strains, locus YOR231W, strain MKK1, active compounds read low 0.909 | S. cerevisiae deletion strains, locus YPL241C, strain CIN2, active compounds read low 0.966 | S. cerevisiae deletion strains, locus YPL256C, strain CLN2, active compounds read low 0.982 | S. cerevisiae deletion strains, locus YPR141C, strain kar3, active compounds read low 0.956
